A short description of assay [1]: Quantitative High-Throughput drug screen in 47 multiple myeloma cell lines against the NCATS MIPE library collection: KMS12BM_JCRB cell viability assay (AID 1918971). Further: nearly all actives have a fitted effect of over 35% in size. In short, it runs like this:
(§1)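 Myeloma cells (500 per well) were exposed to MIPE 4.0 compounds by pin transfer and incubated 48 hours at 37C, 5% CO2. Viability was read as ATP by CellTiter-Glo luminescence, normalised to DMSO (100%) and media-only (0%) wells.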

Assay [2] in a line: Quantitative High-Throughput drug screen in 47 multiple myeloma cell lines against the NCATS MIPE library collection: KMS12PE_JCRB cell viability assay (AID 1918972). Further: nearly all actives have a fitted effect of over 30% in size. The essentials:
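qHTS of the MIPE 4.0 collection: 500 myeloma cells/well, 48 h drug exposure at 37C in 5% CO2, then CellTiter-Glo for 5 min at room temperature before luminescence reading.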

Assay [3] is described as follows: Quantitative High-Throughput drug screen in 47 multiple myeloma cell lines against the NCATS MIPE library collection: KMS20_JCRB cell viability assay (AID 1918973). Further: nearly all actives have a fitted effect of over 45% in size. The essentials: as §1
Assay [4] is described as follows: Quantitative High-Throughput drug screen in 47 multiple myeloma cell lines against the NCATS MIPE library collection: MMM1_PLB cell viability assay (AID 1918976). Further: nearly all actives have a fitted effect of over 35% in size. The essentials: (§2)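 Viability after 48 h drug exposure was measured as ATP-dependent luminescence. Cells, 500 per well, sat at 37 °C under 5% CO2; DMSO wells set 100%, media-only wells 0%.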
A short description of assay [5]: Quantitative High-Throughput drug screen in 47 multiple myeloma cell lines against the NCATS MIPE library collection: NCIH929_DSMZ cell viability assay (AID 1918978). Further: nearly all actives have a fitted effect of over 35% in size. In short, it runs like this: as §2
Assay [6] can be described thus: Quantitative High-Throughput drug screen in 47 multiple myeloma cell lines against the NCATS MIPE library collection: OCIMY1_PLB cell viability assay (AID 1918979). Further: nearly all actives have a fitted effect of over 35% in size. In short, it runs like this:
as §2

Assay [7] in a line: Quantitative High-Throughput drug screen in 47 multiple myeloma cell lines against the NCATS MIPE library collection: MM1S_ATCC cell viability assay (AID 1918980). Further: nearly all actives have a fitted effect of over 45% in size. The essentials:
as §2

Assay [8] in a line: Quantitative High-Throughput drug screen in 47 multiple myeloma cell lines against the NCATS MIPE library collection: KMS21BM_JCRB cell viability assay (AID 1918974). The conditions noted are these: ATP luminescence, 48 h; viability: at 45.8 µM (top of the series). In short, it runs like this: as §1
Assay [9] can be described thus: Quantitative High-Throughput drug screen in 47 multiple myeloma cell lines against the NCATS MIPE library collection: KMS26_JCRB cell viability assay (AID 1918975). Further: nearly all actives have a fitted effect of over 45% in size. The essentials: as §1
Assay [10] in a line: Quantitative High-Throughput drug screen in 47 multiple myeloma cell lines against the NCATS MIPE library collection: MOLP8_DSMZ cell viability assay (AID 1918977). Further: nearly all actives have a fitted effect of over 45% in size. In short, it runs like this: as §2

This is an account of results in PubChem BioAssay (NCATS).

Inconclusive results are not listed. Activity calls are given as the source filed them. The call rests on the fitted dose curve; in most records, active means well fitted curve in the direction sought with a large enough effect; inconclusive means small, poorly fitted or top-dose-only effect, or another doubt; inactive means no such curve, though single readings can be large; an effect the other way counts as inactive or inconclusive.
Potency means the concentration at half of the fitted maximal effect.

For the compound `C[C@]12Cc3cn[nH]c3C[C@@H]1CC[C@@H]1[C@H]2CC[C@@]2(C)[C@H]1CC[C@]2(C)O`, the Potency is 16.6 µM (active) in assay [1] and 23.5 µM (active) in assay [4]. Besides, the Potency result in assay [2], in assay [3], in assay [5], in [6] and in assay [7] was “inactive” in each case.
For the compound `C[C@@H]1CC[C@@]2(OC1)O[C@H]1C[C@H]3[C@@H]4CC=C5C[C@@H](O[C@@H]6O[C@H](CO)[C@@H](O[C@@H]7O[C@@H](C)[C@H](O)[C@@H](O)[C@@H]7O)[C@H](O)[C@@H]6O[C@@H]6O[C@@H](C)[C@H](O)[C@@H](O)[C@@H]6O)CC[C@]5(C)[C@@H]4CC[C@]3(C)[C@@H]1[C@H]2C`, the Potency is 1.32 µM (active) in [2]; 4.18 µM (active) in assay [3]; 1.48 µM (active) in assay [8]; 2.35 µM (active) in assay [9]; 2.35 µM (active) in [4]; 1.87 µM (active) in assay [10]. In addition, the Potency in [5] is 4.18 µM (active); in assay [6], 1.66 µM (active).
Consider `CC=C(C)C(=O)N[C@@H](c1ccccc1)[C@@H](O)C(=O)O[C@H]1C[C@@]2(O)[C@@H](OC(=O)c3ccccc3)[C@@H]3[C@]4(OC(C)=O)CO[C@@H]4C[C@H](O)[C@@]3(C)C(=O)[C@H](OC(C)=O)C(=C1C)C2(C)C`, for which the Potency result in [1], in assay [3], in assay [9], in assay [10], in [5] and in assay [7] was “inactive” in each case.
As to `O=S(=O)(F)Cc1ccccc1`, the Potency entry in assay [1], in assay [2], in [10], in assay [5] and in assay [6] was “inactive” in each case. Also, the Potency in assay [7] was 0.0418 µM (active).
As for `COc1ccc(CC2NCCc3cc(OC)c(OC)cc32)cc1OC` (stereo not drawn), the Potency result in assay [1], in assay [2], in assay [9] and in assay [10] was “inactive” throughout.
Turning to `C[C@@H]1O[C@@H](O[C@@H]2C=C3CC[C@@H]4[C@@H](CC[C@]5(C)[C@H](c6ccc(=O)oc6)CC[C@@]45O)[C@@]3(C)CC2)[C@H](O)[C@H](O)[C@H]1O`, the Potency in assay [1] is 0.0187 µM (active); in assay [2] it was 0.0074 µM (active); in assay [3], 0.0187 µM (active); in assay [8], 0.0264 µM (active); in assay [9], 0.0418 µM (active); in [4], 0.0264 µM (active). Moreover, the Potency was 0.0296 µM (active) in [10], 0.0469 µM (active) in [5], 0.0166 µM (active) in assay [6] and 0.0296 µM (active) in assay [7].
As for `CC(=Cc1csc(C)n1)[C@@H]1C[C@H]2O[C@@H]2CCC[C@H](C)[C@@H](O)[C@@H](C)C(=O)C(C)(C)[C@@H](O)CC(=O)O1`, the Potency entry in assay [1], in assay [9], in assay [5], in assay [6] and in [7] was “inactive” in each case.
`CC(C)(O)C=CC(=O)[C@](C)(O)[C@H]1[C@H](O)C[C@]2(C)[C@@H]3CC=C4[C@@H](C=C(O)C(=O)C4(C)C)[C@]3(C)C(=O)C[C@@]12C`: the Potency in [2] was 0.0418 µM (active); in [3], 0.0187 µM (active); in [8], 0.0148 µM (active); in assay [9], 0.0372 µM (active); in assay [4] it was 1.32 µM (active); in [10] it was 0.0469 µM (active). Further, the Potency in [5] was 0.0469 µM (active); in assay [6], 0.105 µM (active); in [7], 0.0418 µM (active).
`C[C@]12COC(=O)C[C@@H]1CC[C@@H]1[C@H]2CC[C@@]2(C)[C@H]1CC[C@]2(C)O`: the Potency in assay [1] was 1.18 µM (active). For the same compound, the Potency entry in [2], in assay [3], in assay [9], in [5], in assay [6] and in [7] was “inactive” each time.
With `CC1(N2CCC(n3c([C@@H]4CCCNC4)nc4ccccc43)CC2)CCCCCCC1`, the Potency in assay [1] is 20.9 µM (active); in [2], 7.43 µM (active); in [5], 11.8 µM (active); in assay [6] it was 20.9 µM (active); in [7], 4.69 µM (active).
Consider `c1ccc2c(CN3CCNCC3)cccc2c1`, for which the Potency entry in [1], in assay [2], in assay [9], in [10], in [5] and in assay [6] was “inactive” each time. For the same compound, the Potency entry in assay [7] is “inactive”.
For `O=c1cccc2n1CC1CNC[C@H]2C1`, the Potency result in assay [1], in assay [9], in [10] and in assay [6] was “inactive” in each case. Further, the Potency in assay [2] is 9.35 µM (active); in [3], 11.8 µM (active); in assay [7] it was 10.5 µM (active).
Turning to `O=S(=O)(CC1CS1)c1ccc(Oc2ccccc2)cc1` (stereo not drawn), the Potency in [1] was 26.4 µM (active); in [2], 3.72 µM (active); in assay [3] it was 14.8 µM (active); in assay [9], 26.4 µM (active); in [4] it was 16.6 µM (active); in [10], 16.6 µM (active). For the same compound, the figures for the Potency in [5] and in assay [7] were 16.6 µM (active) and 14.8 µM (active), respectively.
As for `O=C(Nc1ccncc1)C(=O)c1cn(Cc2ccc(Cl)cc2)c2ccccc12`, the Potency was 0.148 µM (active) in assay [1]; 0.0209 µM (active) in assay [2]; 0.0074 µM (active) in assay [8]; 9.35 µM (active) in assay [9]; 14.8 µM (active) in assay [4]; 1.32 µM (active) in assay [5]. The figures for the Potency in [6] and in [7] were 0.118 µM (active) and 0.264 µM (active), respectively.
In the case of `CC[C@@]1(O)C(=O)OCc2c1cc1n(c2=O)Cc2cc3ccccc3nc2-1`, the Potency in assay [1] is 0.166 µM (active); in assay [2], 0.132 µM (active); in assay [3], 0.209 µM (active); in assay [9], 2.35 µM (active); in assay [4] it was 0.935 µM (active); in assay [10], 0.132 µM (active). Further, the Potency in [5] is 0.105 µM (active); in assay [6] it was 0.418 µM (active); in assay [7], 0.0235 µM (active).
Take `COc1cc2cc(c1Cl)N(C)C(=O)C[C@H](OC(=O)C(C)C)[C@]1(C)O[C@H]1[C@H](C)[C@@H]1C[C@@](O)(NC(=O)O1)[C@H](OC)C=CC=C(C)C2`: the Potency result in assay [1], in [2], in assay [3], in [9], in [4] and in [10] was “inactive” in each case. In addition, the Potency result in assay [5] and in assay [7] was “inactive” each time.
`CC[C@@H]1[C@@H](C)O[C@@](O)([C@@H](C)[C@H](O)[C@H](C)[C@H]2OC(=O)C=CC=C[C@@H](C)[C@@H]([C@@H](C)[C@@H](O)[C@H](C)[C@@]3(O)C[C@H](O[C@H]4C[C@H](O)[C@H](O)[C@H](C)O4)[C@H](CC)[C@@H](C)O3)OC(=O)C=CC=C[C@@H]2C)C[C@H]1O[C@H]1C[C@H](O)[C@H](O)[C@H](C)O1`: the Potency in assay [1] is 0.935 µM (active); in [2], 0.372 µM (active); in assay [3], 0.833 µM (active); in [9], 0.526 µM (active); in [4], 0.743 µM (active); in assay [10] it was 0.418 µM (active). Besides, the Potency in [5] is 0.935 µM (active); in assay [6], 0.833 µM (active); in assay [7], 0.469 µM (active).
